The structures appear in SMILES notation. The whole screen tested about 200,000 compounds, of which about 25 (0.01%) were called active. Another 23% or so got no clear call; they are omitted. This is one part of a sample in which actives are shown more often than they occur. A number with no mark means an inactive call. The call rests on the fitted dose curve; in most records, active means well fitted inhibition curve with a large enough effect in the signal ratio, with a control signal flat (not every such curve was filed as active); inconclusive means small, poorly fitted or top-dose-only effect, or effect the other way, or a change in a side signal; inactive means flat fitted curve, though single readings scatter; the % refers to the signal ratio.
On the % scale 0 is the no-effect control and ±100 the full control effect; potency means the concentration at half of the fitted maximal effect.

This test can be described thus: qHTS Assay for Modulators of Lamin A Splicing. The note with it: HeLa LMNA splicing GFP/RFP minigene ratio, 48 h; series mostly up to 46 µM; ratio change, negative = inhibition: at the top concentration. From the text: NCGC Assay Overview: Hutchinson-Gilford Progeria Syndrome (HGPS) is a pediatric premature aging disease caused by a spontaneous mutation in the lamin A/C (LMNA) gene. The mutation activates a cryptic splice site in the LMNA pre-mRNA which results in production of a pre-lamin A protein that cannot be processed properly. The mutant protein accumulates in the nucleus and negatively affects numerous cellular functions. Correction of the splicing defect in HGPS patient cells using a targeted oligonucleotide (exo11) leads to reversal of the cellular disease phenotypes. To identify small molecule modulators of aberrant LMNA splicing, a homogenous assay was constructed in HeLa cells that used a GFP containing minigene to report on correction of aberrant splicing in lamin A and a RFP (DsRed2) to report on cell viability, uniformity and nonspecific effects on the assay signal. This assay was adapted to laser-scanning microplate cytometry (Acumen, TTP Labtech) where miniaturization of the assay to a 1,536-well plate format was possible. References: Bowen, W. P.; Wylie, P. G. Application of Laser-Scanning Fluorescence Microplate Cytometry in High Content Screening. Assay Drug Dev Technol 2006;4:209-221. Scaffidi P, Misteli T. Reversal of the cellular phenotype in the premature aging disease Hutchinson-Gilford progeria syndrome. Nat.
NCGC Assay Protocol Summary: Reagents/Controls: Stable clones expressing DsRed2 and lamin A-EGFP were generated by Cell and Molecular Technologies in S3 HeLa cells. HeLa cells were prepared for the assay when they were 70-90% confluent. The cells were counted and resuspended in Opti-MEM I (no phenol red; Gibco), 2% FBS, 1% penicillin/ streptomycin (Gibco) at concentration of 120 cells/uL concentration. The suspension was passed through a Falcon basket filter with pore size 40um (Beckton Dickson). Control titrations: column […] 1536-well plate contained a sixteen point titration (1:2 dilutions) in duplicate of ancitabine (Sigma: A8598) beginning at 40 uM final concentration. Column 2 contained a sixteen point titration (1:2 dilutions) of cycloheximide beginning at 1.4 mM final concentration. Column 3 contained ancitabine at 40 uM and column 4 contained was the vehicle control (0.5% DMSO final concentration). Assay Steps: 5 uL of HeLa cells were plated in Aurora LoBase black clear bottom (cyclic-olefin polymer) 1536-well plates at a final density of 600 cells/well. Controls and library compounds were added with a 1536-well pin array using the Kalypsys pin-tool. The plates were then incubated for 48 hrs in a cell-culture incubator (37 °C; 5% CO2, 98% humidity). Following incubation the plates were read on the Acumen Explorer using the 488 nm laser. Data was collected on objects between 10 and 100 um in size. Cell objects were defined by a 15 um width x 10 um depth filter. The ratio of the total object intensity in PMT1 (500-530 nm emission; GFP) over PMT3 (575-640 nm emission; RFP) was calculated for analysis. Keywords: NIH Roadmap, MLSCN, MLI, MLSMR, qHTS, NCGC, lamin A, Progeria, RNA splicing.
Turning to `COc1ccc(-c2cn3cccnc3n2)cc1`, the “ratio change, negative = inhibition” value was 9.89%.

On to `Cc1ccc(Cl)cc1N1CCN(C(=O)c2cnc3c(-c4ccc(F)cc4)c(C)nn3c2C)CC1`, for which the “ratio change, negative = inhibition” value is 2.41%. Still for that read-out and setting: then `O=C(CN(c1cccc(Cl)c1)S(=O)(=O)c1ccccc1)NN=C1CCCC1`, with 14.5%.

Turning to `Cc1cccc(NC(=O)N2CCC(CN3CCc4ccccc4C3)CC2)c1C`, the “ratio change, negative = inhibition” value is 3.54%. For `Cc1c(CCNC(=O)c2ccc(C(F)(F)F)cc2)sc2nc(-c3ccc(F)cc3)nn12`, the “ratio change, negative = inhibition” value is 1.9%. On the same count and under the same terms, then `CN(Cc1ccccn1)Cc1nc(-c2ccc(Cl)cc2)no1`, with -1.16%; and `CCOc1ccccc1N1CCN(C(=O)COc2ccc3c(C)cc(=O)oc3c2)CC1`, with -7.5%. Still for that read-out and setting: then `Cc1ccccc1N1C(=O)C(Oc2ccc(Cl)cc2)C1CNCC1CCCO1` (stereo unspecified), with 5.13%; and `Cc1ccc(NC(=O)Cn2c(=O)n(CCC(=O)NC3CCN(Cc4ccccc4)CC3)c(=O)c3ccccc32)cc1`, with 9.28%. Same read-out and setting: under `O=C(Nc1ccc2nc(SCC(=O)N3CCc4ccccc43)sc2c1)c1ccccc1F` stands 3.72%.

Consider `CC(C)(C)n1nnnc1C(c1ccc2ncccc2c1)N1CCSCC1` (stereo unspecified), for which the Potency was 6.31 µM (active). Take `COc1ccc(N(CC(=O)NC2CCCC2)C(=O)CS(=O)CC(=O)Nc2ccc3c(c2)OCO3)cc1` (stereo unspecified): the “ratio change, negative = inhibition” value is 16.3%. Same read-out and setting: then `Cc1ccc(NC(=O)CNCc2ccccn2)cc1S(=O)(=O)N(C)C`, with -1.55%; and `CC1CCCCN1CCCNC(=O)Cn1ncc2c([nH]c3ccccc32)c1=O` (stereo unspecified), with 14.4%. Same read-out and setting: then `COc1cccc(CNC(=O)C2CCN(S(=O)(=O)c3ccc4c(ccn4C)c3)CC2)c1`, with -12.3%; and `O=C(Nc1nnc(-c2ccco2)o1)c1ccc(S(=O)(=O)N2CCOCC2)cc1`, with 16.1% [at 9.22 µM]; and `O=C(CCC(=O)N1CCCC1)Nc1ccc([N+](=O)[O-])cc1`, with 3.87%. Still for that read-out and setting: then `CC(=O)NCC(=O)N1CCCC(C(=O)c2ccc3c4c(cccc24)CC3)C1` (stereo unspecified), with 9.21%; and `CCOc1ccccc1/C=N/NC(=O)CNC(=O)COc1ccccc1`, with 19.6%; and `CN(C)S(=O)(=O)c1ccc(NC(=O)COC(=O)Cn2[nH]c(=O)c3ccccc3c2=O)cc1`, with 5.82%. As for `CCOC(=O)c1cccc(NC(=O)c2cc(S(=O)(=O)N3CCCC(C)C3)cn2C)c1` (stereo unspecified), the “ratio change, negative = inhibition” value was -2.92%. Same read-out and setting: under `Cc1ccc(COc2ccc(C(=O)NN)cc2)cc1` stands -2.54%; under `COCCN(C(=O)c1ccccc1F)c1c(N)n(Cc2ccccc2)c(=O)[nH]c1=O`, -12.5%; under `CC(C)CNc1ncnc2c1nnn2C`, 14%. For `COc1ccc2ncc3c(-c4ccc(C)c(C)c4)nn(CC(=O)NC4CCCC4)c3c2c1`, the “ratio change, negative = inhibition” value was -11.7%. Still for that read-out and setting: under `O=C(CCSCc1cccc(F)c1)NCc1ccccc1` stands 30.8%. On the same count and under the same terms, under `COc1cccc(N(Cc2nnc3n2CCCCC3)C(=O)Nc2ccccc2F)c1` stands -6.23%; under `COc1ccc(SCc2cc(=O)c3ccc(C)c(C)c3[nH]2)cc1`, -9.07%; under `CSc1ccc(/C=N\NC(=O)CC(=O)NC(C)C)cc1`, 8.49%. Still for that read-out and setting: under `N#C/C(=C(\O)C(F)(F)F)c1nnc2n1CCCCC2` stands -13.7%. On to `COc1cc(/C=C/C(=O)OCC(=O)N2CCOCC2)ccc1OCC#N`, for which the “ratio change, negative = inhibition” value is -0.73%. With `CSc1nc2c(c(=O)[nH]1)C(c1cccc(Cl)c1Cl)CC(=O)N2` (stereo unspecified), the “ratio change, negative = inhibition” value is -8.67% [at 9.22 µM].

With `CCc1ccc(NS(=O)(=O)c2ccc3[nH]cc(C(=O)NCCc4cccc(C)c4)c(=O)c3c2)cc1`, the “ratio change, negative = inhibition” value was -2.18%.

Consider `CC1(C)OC(=O)C(=CSc2ccc(C(C)(C)C)cc2)C(=O)O1`, for which the “ratio change, negative = inhibition” value is -8.64%. In the case of `CC(C)(C)NC(=O)COC(=O)c1cc(Cl)ccc1[N+](=O)[O-]`, the “ratio change, negative = inhibition” value is -6.76%. Regarding `CCOC(=O)Cn1c(=O)n(-c2ccccc2OC)c2nc(-c3cccc(F)c3)nc(C(N)=O)c21`, the “ratio change, negative = inhibition” value was -9.35%. As to `Cc1cnc(C(=O)OCC(=O)N2CCc3ccccc32)cn1`, the ratio change, negative = inhibition was 1.94% [at 9.22 µM].

As to `Cc1ccsc1C1C(C#N)=C(N)OC2=C1C(=O)CC(C)(C)C2` (stereo unspecified), the “ratio change, negative = inhibition” value was 3.22% [at 9.22 µM].

`CCN1CCN(CCCNC(=O)c2ccc3c(c2)sc2nc(-c4ccc(OC)cc4)cn23)CC1`: the “ratio change, negative = inhibition” value was 20.5%. Same read-out and setting: under `CCOC(=O)c1c(C)oc2nc(C)nc(N3CCN(c4ccc(OC)cc4)CC3)c12` stands -15.4%. Still for that read-out and setting: then `COc1ccccc1NC(=O)C1=C(C)Nc2nc(SCC(=O)c3ccc(C)cc3)nn2C1c1ccccc1C` (stereo unspecified), with 17.2%. For `CN(C)S(=O)(=O)N1CCN(c2ccc([N+](=O)[O-])cc2)CC1`, the “ratio change, negative = inhibition” value was 10.9% [at 9.22 µM].

`O=C(CNC(=O)c1cc(=O)[nH]c2ccccc12)Nc1ccc(F)c(F)c1`: the “ratio change, negative = inhibition” value is 3.5% [at 9.22 µM]. On to `COc1cc(NC(=O)c2cccnc2SC)cc(OC)c1`, for which the “ratio change, negative = inhibition” value was -6.83%.

Take `Cn1sc(=O)c2cc(S(=O)(=O)NC3CC3)ccc21`: the Potency was 11.2 µM (active).

Turning to `COC(=O)c1c(NC(=O)CCCC(=O)O)sc2c1CCCCC2`, the “ratio change, negative = inhibition” value is -7.02%. Still for that read-out and setting: then `CCOc1cc(C(=O)Nc2nnc3n2CCS3)cc(OCC)c1OCC`, with -0.322%; and `O=C(Nc1ccc(C(=O)OCc2cc(=O)n3nc(C4CC4)sc3n2)cc1)c1ccc(F)cc1`, with 4.29%.

In the case of `C/C(CC(=O)N1CCN(C=O)CC1)=N\NC(=O)c1ccc(Br)cc1`, the “ratio change, negative = inhibition” value is 8.38%. Still for that read-out and setting: then `CN1CCN(C(CNC(=O)c2ccccc2F)c2ccc3c(c2)OCO3)CC1` (stereo unspecified), with -2.99%; and `Cc1nc(N2CCC(C)CC2)c2c(C)c(C(=O)Nc3cc(F)ccc3C)sc2n1`, with 11.2% [at 9.22 µM].

For the origin of these results see PubChem BioAssay AID1487 (National Center for Advancing Translational Sciences (NCATS), 2009).
